The panel holds about 83,000 compounds, 20% with a hit somewhere; the sample as a whole holds those more often.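 Negative percent growth values reflect cell death: -40 means 40% of the cells present at the start died, and -100 means all died.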 Values without a mark were called inactive. Calls of active or inactive are those of the source. Rule for the calls: active = growth percent below 10; inactive = the rest.

Some test systems named below: HCT-15 colon; HT29 colon; SNB-75 CNS; SNB-19 CNS; U251 CNS; PC-3 prostate; SK-MEL-5 melanoma; UACC-62 melanoma; LOX IMVI melanoma; SK-MEL-28 melanoma; SK-MEL-2 melanoma; EKVX NSCLC; SN12C renal; UO-31 renal; TK-10 renal; ACHN renal; CAKI-1 renal; A498 renal; CCRF-CEM leukemia; MOLT-4 leukemia.
Common to all, as to experiment: NCI-60 one-dose screen, 48 h (100 = growth as untreated, 0 = no growth, -100 = all killed)
Common to all, as to conditions: 10 µM unless noted

Consider `O=C(/C=C/C12c3ccccc3C(c3ccccc31)C1C(=O)NC(=O)C12)c1ccc(F)cc1` (stereo not drawn), for which the growth in the assay with HCT-15 colon is -10.6% (active); in the assay with HT29 colon, -3.81% (active); in the assay with SNB-75 CNS, 7.89% (active); in the assay with SNB-19 CNS, 10.6%; in the assay with U251 CNS, -44.4% (active); with PC-3 prostate it was 8.91% (active). Besides, the growth was 10.8% with SK-MEL-5 melanoma; -55.6% (active) in the assay with UACC-62 melanoma; -53.9% (active) in the assay on LOX IMVI melanoma; 6.45% (active) in the assay with SK-MEL-28 melanoma; -52.2% (active) in the assay with SK-MEL-2 melanoma; 19.1% in the assay on EKVX NSCLC. The growth in the assay on SN12C renal was 11.2%; in the assay with UO-31 renal, 15.8%; in the assay with TK-10 renal, 16.8%; with ACHN renal, 4.11% (active); in the assay on CAKI-1 renal, 16.7%; with A498 renal it was -6.86% (active). Also, the growth is -0.929% (active) with CCRF-CEM leukemia and 2.98% (active) in the assay on MOLT-4 leukemia.

Turning to `O=C(Nc1nc(C(=O)N2CCN(C(c3ccccc3)c3ccccc3)CC2)cs1)c1ccc(NC2CCCCC2)c([N+](=O)[O-])c1`, the growth was 96.9% in the assay with HCT-15 colon; 86.1% in the assay on HT29 colon; 86.1% in the assay on SNB-75 CNS; 85.9% with SNB-19 CNS; 83.5% in the assay with U251 CNS; 76.1% in the assay with PC-3 prostate. Also, the growth was 60.6% with SK-MEL-5 melanoma; 67.1% with UACC-62 melanoma; 91.5% in the assay on LOX IMVI melanoma; 100% in the assay with SK-MEL-28 melanoma; 104% in the assay on SK-MEL-2 melanoma; 77.9% in the assay with EKVX NSCLC. For the same compound, the growth in the assay on SN12C renal is 85.6%; with UO-31 renal, 66.1%; in the assay with TK-10 renal, 100%; in the assay on ACHN renal, 86.6%; in the assay on CAKI-1 renal, 78.4%; in the assay on A498 renal it was 87.6%. Besides, the growth was 95% with CCRF-CEM leukemia and 77.9% with MOLT-4 leukemia.

`Nc1ncnc2c1c(-c1ccc(Oc3ccccc3)cc1)nn2CC1SSCC1O` (stereo not drawn): the growth in the assay on HCT-15 colon was 65.3%; with HT29 colon it was 39.2%; in the assay with SNB-75 CNS, 43.5%; in the assay with SNB-19 CNS it was 45.5%; in the assay on U251 CNS, 39.7%; with PC-3 prostate it was 61.7%. Moreover, the growth in the assay on SK-MEL-5 melanoma was -42.9% (active); with UACC-62 melanoma, -76.1% (active); with LOX IMVI melanoma, 19.2%; with SK-MEL-28 melanoma, 2.15% (active); in the assay on SK-MEL-2 melanoma, 56.8%; with EKVX NSCLC, 4.11% (active). The growth in the assay with SN12C renal was 49.1%; in the assay on UO-31 renal, -3.62% (active); in the assay with TK-10 renal it was 8.91% (active); in the assay on ACHN renal, 25.9%; in the assay on CAKI-1 renal, 42.5%; in the assay on A498 renal, 27.8%. Further, the figures for the growth with CCRF-CEM leukemia and with MOLT-4 leukemia were 9.92% (active) and -33.3% (active), respectively.

As for `CCCCCCCCCCCCCCCCCCOc1ccccc1CC(=O)NCC[N+]1(C)CCOCC1`, the growth was 91.1% in the assay on HCT-15 colon; 29.8% with HT29 colon; 46.9% in the assay on SNB-75 CNS; 25.9% in the assay with SNB-19 CNS; 10.1% with U251 CNS; -46.4% (active) in the assay with PC-3 prostate. In addition, the growth in the assay with SK-MEL-5 melanoma is 75%; in the assay with UACC-62 melanoma, 56.3%; with LOX IMVI melanoma it was 55.5%; in the assay with SK-MEL-28 melanoma, 74.7%; in the assay on SK-MEL-2 melanoma it was 74.6%; in the assay on EKVX NSCLC it was 91.3%. Besides, the growth with SN12C renal was 40.5%; in the assay with UO-31 renal, 77.3%; in the assay with TK-10 renal, 7.69% (active); with ACHN renal, 84.5%; in the assay with CAKI-1 renal, 98.6%; in the assay on A498 renal, 67.4%. The growth is -36.4% (active) in the assay with CCRF-CEM leukemia and 14.6% in the assay on MOLT-4 leukemia.

Take `OC(c1ccccc1)(c1ccccc1)c1ccccc1-c1ccccc1`: the growth in the assay on HCT-15 colon was 90.7%; in the assay on HT29 colon, 73.4%; in the assay on SNB-75 CNS it was 94.1%; in the assay on SNB-19 CNS, 94%; in the assay on U251 CNS, 92.8%; with PC-3 prostate it was 86%. The growth with SK-MEL-5 melanoma is 96.4%; with UACC-62 melanoma, 79.2%; in the assay with LOX IMVI melanoma it was 87.2%; in the assay on SK-MEL-28 melanoma, 109%; with SK-MEL-2 melanoma, 103%; in the assay with EKVX NSCLC, 115%. Besides, the growth in the assay on SN12C renal is 89%; with UO-31 renal, 78.5%; in the assay on TK-10 renal, 89.8%; in the assay with ACHN renal it was 99%; with CAKI-1 renal, 84.2%; in the assay with A498 renal, 81.5%. Besides, the growth with CCRF-CEM leukemia is 92.9%.

As to `COc1cccc(OC)c1Oc1c(-c2nc3ccccc3s2)c(C)nn1-c1ccccc1`, the growth was 51.7% with HCT-15 colon; 71.2% in the assay on HT29 colon; 74.8% in the assay on SNB-75 CNS; 92.7% in the assay on SNB-19 CNS; 84.8% with U251 CNS; 51.1% in the assay on PC-3 prostate. The growth in the assay with SK-MEL-5 melanoma was 73.7%; with UACC-62 melanoma, 56.2%; in the assay with LOX IMVI melanoma, 62.9%; with SK-MEL-28 melanoma it was 106%; in the assay on SK-MEL-2 melanoma, 90.6%; in the assay with EKVX NSCLC, 71.9%. The growth is 82.6% with SN12C renal; 49.5% in the assay with UO-31 renal; 94.7% in the assay on TK-10 renal; 72.8% in the assay on ACHN renal; 44.9% in the assay on CAKI-1 renal; 82.3% in the assay on A498 renal. The growth in the assay with CCRF-CEM leukemia was 62.9%; with MOLT-4 leukemia, 51.2%.

Consider `CC12CCC(/C(=C/NNc3ccc([N+](=O)[O-])cc3[N+](=O)[O-])C1=O)C2(C)C` (stereo not drawn), for which the growth is 23% with HCT-15 colon; 52.6% with HT29 colon; 136% with SNB-75 CNS; 94.1% in the assay on SNB-19 CNS; 58.4% with U251 CNS; 59.5% with PC-3 prostate. Also, the growth in the assay on SK-MEL-5 melanoma is 65.5%; in the assay on UACC-62 melanoma, 64.5%; in the assay with LOX IMVI melanoma it was 56.5%; with SK-MEL-28 melanoma, 83.5%; with SK-MEL-2 melanoma it was 38.4%; in the assay on EKVX NSCLC, 90.8%. For the same compound, the growth in the assay on SN12C renal was 73.1%; in the assay on UO-31 renal, 55.2%; in the assay on TK-10 renal, 96.8%; with ACHN renal, 34.3%; with CAKI-1 renal, 46.8%; with A498 renal it was 88.5%. Besides, the growth with CCRF-CEM leukemia is 47.4%.

As to `CCOC(=O)C1=C(C)N=C2SC=C(c3ccccc3)N2[C@H]1c1cn[nH]c1-c1ccc(Cl)cc1`, the growth in the assay on HCT-15 colon is 24.6%; in the assay with HT29 colon, 36.8%; with SNB-75 CNS, 73.8%; in the assay with SNB-19 CNS it was 59.2%; in the assay on U251 CNS, 31.2%; in the assay with PC-3 prostate, 34.7%. Moreover, the growth in the assay with SK-MEL-5 melanoma was 49.7%; with UACC-62 melanoma it was 36.2%; with LOX IMVI melanoma it was 5.54% (active); in the assay with SK-MEL-28 melanoma it was 75.2%; in the assay on SK-MEL-2 melanoma, 65.6%; with EKVX NSCLC, 72.3%. Moreover, the growth is 48.8% with SN12C renal; -33% (active) in the assay on UO-31 renal; 63.3% in the assay with TK-10 renal; 41.1% with ACHN renal; -15.1% (active) with CAKI-1 renal; 68.8% in the assay with A498 renal. Also, the results for the growth in the assay with CCRF-CEM leukemia and in the assay on MOLT-4 leukemia were -19.8% (active) and -7.33% (active), respectively.

The values above are taken from PubChem BioAssay (NCI).
